Reference: ChEMBL document CHEMBL1201862, “PubChem BioAssay data set” (2004)
Where “and” joins values, the source holds several entries; their conditions need not be identical. Equal values may be shown once. Hit rate of the full screen: of about 400,000 compounds, about 2,100 (0.53%) were called active. About 14% were inconclusive and are not listed. The rule behind the calls is not given here. The full list was thinned out, with actives kept by preference.

Target: Ataxin-2 (Homo sapiens) (UniProt Q99700)
Assay: qHTS for Inhibitors of ATXN expression.
Type: functional

Sequence of Ataxin-2 (Homo sapiens) (Q99700 whole entry): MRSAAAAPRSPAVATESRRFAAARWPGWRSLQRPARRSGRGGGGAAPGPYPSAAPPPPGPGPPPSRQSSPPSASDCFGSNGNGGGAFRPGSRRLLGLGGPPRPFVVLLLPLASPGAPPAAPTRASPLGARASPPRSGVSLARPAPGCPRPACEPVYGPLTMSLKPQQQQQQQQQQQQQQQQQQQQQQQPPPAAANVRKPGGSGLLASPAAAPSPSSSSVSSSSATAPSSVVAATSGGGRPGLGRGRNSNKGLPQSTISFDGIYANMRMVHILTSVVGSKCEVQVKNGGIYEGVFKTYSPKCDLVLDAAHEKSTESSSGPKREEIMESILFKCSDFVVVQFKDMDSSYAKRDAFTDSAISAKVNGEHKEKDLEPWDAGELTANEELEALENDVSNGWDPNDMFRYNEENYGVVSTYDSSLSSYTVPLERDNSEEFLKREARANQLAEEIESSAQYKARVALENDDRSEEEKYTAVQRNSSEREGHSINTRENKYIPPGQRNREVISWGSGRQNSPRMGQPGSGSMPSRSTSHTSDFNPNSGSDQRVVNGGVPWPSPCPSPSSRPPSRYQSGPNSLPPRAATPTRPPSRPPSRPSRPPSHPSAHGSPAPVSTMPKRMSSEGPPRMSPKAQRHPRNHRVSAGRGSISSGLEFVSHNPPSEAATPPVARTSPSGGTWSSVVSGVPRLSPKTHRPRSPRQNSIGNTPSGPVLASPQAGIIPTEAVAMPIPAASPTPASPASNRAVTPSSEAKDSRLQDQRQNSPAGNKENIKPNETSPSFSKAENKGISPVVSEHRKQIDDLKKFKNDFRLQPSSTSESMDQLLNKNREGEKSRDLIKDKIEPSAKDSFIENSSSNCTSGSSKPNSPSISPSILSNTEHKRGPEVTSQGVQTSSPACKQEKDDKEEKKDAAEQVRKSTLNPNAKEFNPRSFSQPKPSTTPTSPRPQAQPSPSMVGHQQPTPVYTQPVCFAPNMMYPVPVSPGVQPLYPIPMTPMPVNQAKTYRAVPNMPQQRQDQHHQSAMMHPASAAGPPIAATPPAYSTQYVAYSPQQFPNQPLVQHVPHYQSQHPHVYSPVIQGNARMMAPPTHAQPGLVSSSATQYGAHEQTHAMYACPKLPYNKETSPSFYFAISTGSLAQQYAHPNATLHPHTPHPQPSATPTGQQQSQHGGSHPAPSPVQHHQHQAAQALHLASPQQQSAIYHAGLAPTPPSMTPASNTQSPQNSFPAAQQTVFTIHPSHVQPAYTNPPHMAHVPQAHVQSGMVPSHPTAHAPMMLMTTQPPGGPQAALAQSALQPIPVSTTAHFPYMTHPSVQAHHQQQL

| Compound | Potency |
| --- | --- |
| Cc1ccccc1/C=C/c1nc2ccccc2c(=O)n1CCc1ccccc1 | inactive |
| COc1ccccc1[C@@H]1C(c2cccc(Cl)c2)=NN(c2ccc(Br)cc2)[C@H]1C(=O)N1CCOC1=O | inactive |
| CC(C(=O)N1CCCCCC1)c1ccc([N+](=O)[O-])cc1 (stereo not drawn) | inactive |
| OC(c1ccccc1)(c1ccccc1)C1CCN(CCCOc2cccc(OC(F)(F)F)c2)CC1 | 35.5 µM (active) |
| CCOC(=O)c1sc(-c2ccc(Cl)cc2Cl)nc1O | inactive |
| NS(=O)(=O)c1cccc(NC(=O)CSc2n[nH]c(-c3cccs3)n2)c1 | inactive |
| CC(C)c1noc(-c2ccccc2OCC(=O)Nc2ccccc2[N+](=O)[O-])n1 | 39.8 µM (active) |
| Oc1ccc(Cl)cc1/C=N/c1ccc2c3c(cccc13)CC2 | inactive |
| Cc1ccc(NC(=O)/C(C#N)=C/c2cc(C)n(-c3ccc(Br)cc3)c2C)cc1C | 35.5 µM (active) |
| COc1ccccc1CNC(=O)CCC1N=C2c3ccccc3N=C(SCc3ccc(C)cc3C)N2C1=O (stereo not drawn) | 17.8 µM (active) |
| Cc1ccc(NC(=O)/C(C#N)=C/c2cn(CC(=O)NCc3ccco3)c3ccccc23)cc1C | inactive |
| O=C(Nc1cccc(Cl)c1)Nc1sccc1-c1nc2ccccc2s1 | inactive |
| COc1ccc(-c2nnc(SCc3cc(=O)c4cc(C)cc(C)c4[nH]3)n2C)cc1 | 17.8 µM (active) |
| CNc1nc(-c2cccs2)cc(C(F)(F)F)c1C#N | inactive |
| CC(C)N1CCc2c(sc(NC(=O)c3cc(-c4cccs4)nc4ccccc34)c2C(N)=O)C1 | 33.6 µM (active) |
| CN(CCO)c1nc(NCc2ccccc2)c2cnn(C)c2n1 | inactive |
| Cc1c(C(=O)Nc2ccc3c(c2)OCCO3)sc2nc(-c3ccccc3)cn12 | 39.8 µM (active) |
| O=C(O)C1Sc2nc(O)sc2C2c3ccc(O)cc3OC(=O)C12 (stereo not drawn) | inactive |
| Cc1ccc2nc(C3CCCCC3)c(Cc3cccc(Cl)c3)n2c1 | 39.8 µM (active) |
| COCC(=O)Nc1nc2n(n1)C(c1ccccc1)CC(c1ccc(OC)cc1)N2 (stereo not drawn) | inactive |
| CCN(CC)C(=O)c1cccc(-c2csc(C(C)(O)c3cccc(OC)c3)n2)c1 (stereo not drawn) | 35.5 µM (active) |
| O=C(CCN1C(=O)/C(=C/c2ccc(F)cc2)SC1=S)Nc1cccnc1 | inactive |
| COC(=O)C1CCN(C(=O)c2cc3c(=O)n4cccc(C)c4nc3n2Cc2ccccc2)CC1 | inactive |
| COCCn1c(N)c(C(=O)NCC2CCCO2)c2nc3ccccc3nc21 (stereo not drawn) | inactive |
| CSc1ccc(/C=C2\CCn3c2nc2cc(C(=O)O)ccc2c3=O)cc1 | inactive |

| Compound | Potency |
| --- | --- |
| Oc1ccc(NCc2cccc(OCc3ccccc3)c2)cc1 | 28.2 µM (active) |
| CC(C)[C@H](NS(=O)(=O)c1ccccc1F)C(=O)NC1CCCCC1 | inactive |
| CCCn1nc(NC(=O)c2ccco2)c2cc3ccccc3nc21 | inactive |
| N#Cc1cc(-c2ccccc2)[nH]c1-c1nccc2ccccc12 | inactive |
| COc1cc2cc(C(N)=O)c(N)nc2cc1OC | inactive |
| Nc1c(C(=O)C2CC2)sc2nc(-c3ccccc3)cc(C(F)(F)F)c12 | inactive |
| Oc1ccc(/C=C/c2ccc3ccccc3n2)cc1 | inactive |
| COc1ccc(C(=O)/C=C/C(=O)N(CC(=O)NCCC(C)C)Cc2cccs2)c(O)c1 | 31.6 µM (active) |
| CCCn1nc(NC(=O)c2cccs2)c2cc3cc(C)ccc3nc21 | inactive |
| Cc1c(-c2ccccc2)c(=O)oc2c(CN3CCN(C)CC3)c(O)ccc12 | inactive |
| CC(C)C[C@H](NC(=O)c1[nH]cnc1C(=O)N[C@@H](C)C(=O)OC(C)(C)C)C(=O)OC(C)(C)C | 35.5 µM (active) |
| CCOC(=O)C1(C)C=C(Nc2ccc(NC(C)=O)cc2)C(=O)N1c1ccc(NC(C)=O)cc1 (stereo not drawn) | inactive |
| Cc1c(CC(=O)N2CCN(C(=O)C3COc4ccccc4O3)CC2)c(=O)oc2cc(O)cc(O)c12 (stereo not drawn) | inactive |
| CCc1cc(=O)oc2c(C)c(O)c(CN(C)C)cc12 | inactive |
| CCc1cc2c(CN3CCN(CC)CC3)cc(=O)oc2cc1O | inactive |
| CCC1CN(C(=O)NCc2ccc(F)cc2)c2ccccc2O1 (stereo not drawn) | inactive |
| Cc1cccn2c(=O)c3cc(C#N)/c(=N\C(=O)c4cccs4)n(CCCOC(C)C)c3nc12 | inactive |
| Cn1c(=S)n(C)c2ccccc21 | inactive |
| NS(=O)(=O)c1ccc(NC(=O)COC(=O)COc2cccc(C(F)(F)F)c2)cc1 | inactive |
| COc1ccc(C(c2c(O)ccc3ccccc23)N2CCOCC2)c(OC)c1 (stereo not drawn) | 15.8 µM (active) |
| Cc1cccc(COC[C@H](CC(C)C)N2CCN(C(=O)c3ccc(C(C)(C)C)cc3)CCC2=O)c1 | 39.8 µM (active) |
| CC(C)=CCc1c(-c2ccc(O)cc2O)oc2cc3c(c(O)c2c1=O)C=CC(C)(C)O3 | 39.8 µM (active) |
| Cn1c(N)c(C(=O)CN2CCc3ccccc3C2)c(=O)n(C)c1=O | inactive |
| COc1ccc(NS(=O)(=O)c2cccc(C(=O)NN=C(C)c3ccco3)c2)cc1 | inactive |
| COc1cc2c(cc1OC)CN(C(=O)CSc1ccc(F)cc1)CC2 | inactive |

| Compound | Potency |
| --- | --- |
| CC(NC(=O)CNC(=O)C(Cc1ccccc1)NC(=O)OCc1ccccc1)C(N)=O (stereo not drawn) | inactive |
| CCCCc1c(-c2ccc(F)cc2F)ncn1CCc1ccccc1OC | 35.5 µM (active) |
| CC(C)(C)c1ccc(-n2nc(C#N)c(Cl)cc2=O)cc1 | 15.8 µM (active) |
| C#CCOCCOCCOCCNc1nc(N2CCN(C(=O)CCCCCCCCCCNC(=O)Cn3cc(CCCCCN)nn3)CC2)nc(N2CCN(C(=O)CCCCCCCCCCNC(=O)[C@@H]([C@H](C)O)n3cc(C)nn3)CC2)n1 | 28.2 µM (active) |
| COc1ccc(N(CC(=O)Nc2ccccc2Cl)S(=O)(=O)c2ccc(C)cc2)cc1OC | inactive |
| CC(Nc1nc(-c2ccc(F)cc2)cs1)c1nc2cc(C(F)(F)F)ccc2n1CCCO (stereo not drawn) | 22.4 µM (active) |
| Cc1c(CC(=O)NCC(=O)N[C@H](Cc2ccccc2)C(=O)O)c(=O)oc2cc(O)ccc12 | inactive |
| Cc1cc(F)ccc1S(=O)(=O)Nc1ccc2c(c1)CCCN2C(=O)c1cccs1 | 39.8 µM (active) |
| COc1ccc(-c2csc(NC(=O)c3c(C)noc3C)n2)cc1OC | inactive |
| CCc1ccccc1N1CC(c2nnc(NC(=O)c3ccco3)s2)CC1=O (stereo not drawn) | inactive |
| O=C(Cc1cccs1)N1CCN=C1SCc1ccccc1Cl | inactive |
| Cc1ccc(NC(=O)c2sc3nc(-c4ccc(F)cc4)ccc3c2N)cc1F | inactive |
| Cc1ccccc1C(=O)OC(C)CN1CCN(C)CC1 (stereo not drawn) | inactive |
| CCN1C(=O)c2cccc3c(S(=O)(=O)NCC4CCCO4)ccc1c23 (stereo not drawn) | inactive |
| O=C(CN1C(=O)NC2(CCCC2)C1=O)NNC(=O)c1ccccc1F | inactive |
| O=C1CC2C(=O)NCCN2C(NC(=O)c2ccc(Cl)cc2)=N1 (stereo not drawn) | inactive |
| Cc1noc(C)c1COc1ccc(C(=O)NCCc2ccc(S(N)(=O)=O)cc2)cc1 | inactive |
| Cc1ccc(O)c(-c2n[nH]c3c2C(c2ccccc2F)N(Cc2ccco2)C3=O)c1 (stereo not drawn) | 39.8 µM (active) |
| Cc1ccc(CN2C(=O)C(=O)c3cc(Br)cc(C)c32)cc1 | 39.8 µM (active) |
| COc1ccc(OC)c(-c2c(C#N)c(N)nc3c2c(=O)nc2sccn23)c1 | inactive |
| Cc1cccc(NC(=O)CSc2nc3ccc(NC(=O)c4ccco4)cc3s2)c1 | 39.8 µM (active) |
| CC(=O)[C@]1(O)Cc2c(O)c3c(c(O)c2[C@@H](O[C@H]2C[C@H](N)[C@H](O)[C@H](C)O2)C1)C(=O)c1ccccc1C3=O | 35.5 µM (active) and 20 µM (active) |
| CC(C)CC(NS(=O)(=O)OCC(Cl)(Cl)Cl)c1ccccc1 (stereo not drawn) | 35.5 µM (active) |
